Measurements taken from PubChem BioAssay.

Biological target: NADPH oxidase 4 (Homo sapiens) (UniProt Q9NPH5)
Test: compounds shifting NOX4 Amplex Red fluorescence – cell-based, HEK293-NOX4, tetracycline-induced, NOX inhibitor project, primary screen (AID 1160)
Settings: HEK293-NOX4, Amplex Red H2O2 fluorescence, 45 min; higher = more signal, called active from +8 up or from −8 down

NADPH oxidase 4 (Homo sapiens), sequence (Q9NPH5 whole entry, looked up): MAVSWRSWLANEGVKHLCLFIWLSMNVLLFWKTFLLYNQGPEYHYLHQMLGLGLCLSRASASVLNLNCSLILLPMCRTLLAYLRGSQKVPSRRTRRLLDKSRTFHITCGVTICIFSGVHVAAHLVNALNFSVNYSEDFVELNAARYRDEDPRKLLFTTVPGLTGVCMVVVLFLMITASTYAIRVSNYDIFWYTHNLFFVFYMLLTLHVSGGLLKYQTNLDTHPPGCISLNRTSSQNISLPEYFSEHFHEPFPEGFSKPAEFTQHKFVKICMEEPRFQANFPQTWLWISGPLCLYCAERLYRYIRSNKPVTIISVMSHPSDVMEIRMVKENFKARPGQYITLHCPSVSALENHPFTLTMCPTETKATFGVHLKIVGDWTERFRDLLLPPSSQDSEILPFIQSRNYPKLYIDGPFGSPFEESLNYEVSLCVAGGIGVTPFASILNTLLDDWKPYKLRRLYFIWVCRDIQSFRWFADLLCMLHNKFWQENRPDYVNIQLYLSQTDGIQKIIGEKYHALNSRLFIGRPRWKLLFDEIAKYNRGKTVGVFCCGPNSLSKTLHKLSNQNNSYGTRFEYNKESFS

z-score, inactive:
Cc1ccc(F)cc1S(=O)(=O)N[C@H]1CCN(Cc2ccc(OC(C)C)cc2)C1 -0.777
COCCOC(=O)N1C(=O)[C@@]2(c3cc(C#CCNC(N)=O)ccc31)[C@H](C(=O)Nc1nc3ccccc3s1)[C@H]1C(=O)O[C@H](c3ccccc3)[C@H](c3ccccc3)N1[C@@H]2c1ccccc1OCCO 0.695
CCCCC(O)C1C=CC2C(=O)N(c3ccccc3)C(=O)C2N1Nc1ccc([N+](=O)[O-])cc1 (stereo not drawn) -1.65
CCCN1C(=O)[C@@]2(c3ccc([N+](=O)[O-])cc3)CC(=O)N(CC34CC5CC(CC(C5)C3)C4)[C@@H]2c2ccc(CO)cc21 0.148
O=C1C=C(c2ccccc2)C(=O)C2=C1CC([C@H]1Oc3ccccc3S(=O)(=O)N3CCC[C@@H]13)=CC2 -3.24
O=C1[C@H]2C=C(I)[C@H](C[C@@H]2OCCCCCCO)[C@@]12CO2 0.645
N#Cc1ccc(-c2cccc(=O)o2)cc1 -1.72
N#Cc1ccc(NN2C(C(O)C3CC=CCC3)C=CC3C(=O)N(c4ccccc4)C(=O)C32)cc1 (stereo not drawn) -2.27
COC(=O)C(CC#Cc1ccc2c(c1)[C@]1(C(=O)N2)[C@H](c2ccc(OCCO)cc2)N2[C@H](c3ccccc3)[C@H](c3ccccc3)OC(=O)[C@H]2[C@@H]1C(=O)N1CCCCCCC1)C(=O)OC 0.196
COCCOC(=O)N1C(=O)[C@@]2(c3ccccc31)[C@H](c1ccc(O)cc1)N1[C@H](c3ccccc3)[C@H](c3ccccc3)OC(=O)[C@H]1[C@@H]2C(=O)N1CCCCCCC1 0.898
COc1ccc(C(O)C2C=CC3C(=O)N(c4ccccc4)C(=O)C3N2Nc2ccc([N+](=O)[O-])cc2)c2ccccc12 (stereo not drawn) -0.96
O=C1c2ccccc2[C@@]2(Cc3ccccc3N(Cc3ccccc3)C2=O)[C@H](c2ccc(CO)cc2)N1Cc1ccccc1Cl -0.644
O=C1[C@@H]2[C@@H](CC(COc3ccccc3)=C([C@H](O)CCc3ccccc3)[C@@H]2CO)C(=O)N1Cc1ccccc1 -0.526
COCCOC(=O)N1C(=O)[C@@]2(c3cc(C#CCC(C(=O)OC)C(=O)OC)ccc31)[C@H](C(N)=O)[C@H]1C(=O)O[C@H](c3ccccc3)[C@H](c3ccccc3)N1[C@@H]2c1ccc(O)cc1 0.385
CN(C)CCCNC(=O)[C@@]1(C)c2ccccc2C(=O)N(Cc2ccc(OC(F)(F)F)cc2)[C@H]1c1ccc(CO)cc1 -0.303
CCCC=C(CCC)[C@@H](NC(=O)OCC(C)C)c1ccc(C(=O)OC)cc1 1.89
COc1ccc(CCNC(=O)[C@@H]2c3ccccc3C(=O)N(Cc3ccccc3OC)[C@H]2c2ccc(CO)cc2)cc1 -0.213
CCCC#C[Si](O[C@H](CC)c1cn(Cc2ccccc2)nn1)(C(C)C)C(C)C -0.11
[N-]=[N+]=NCc1ccccc1[C@@H]1OC(c2ccc(OCCCO)cc2)=N[C@]1(Cc1ccccc1N=[N+]=[N-])C(=O)O -0.241
CN(C)CCCNC(=O)[C@@H]1c2ccccc2C(=O)N(Cc2ccccc2C(F)(F)F)[C@H]1c1ccc(CO)cc1 1.03
C=CCNC(=O)[C@H]1[C@@H]2C(=O)O[C@@H](c3ccccc3)[C@@H](c3ccccc3)N2[C@@H](c2ccc(OCCO)cc2)[C@]12C(=O)Nc1ccccc12 0.841
O=C1O[C@@H](c2ccccc2)[C@@H](c2ccccc2)N2[C@@H](c3ccccc3OCCO)[C@]3(C(=O)Nc4ccc(C#CCCO)cc43)[C@@H](C(=O)NC[C@H](O)c3ccccc3)[C@H]12 0.462
C[C@]1(C(=O)O)c2ccccc2C(=O)N(Cc2cc(F)cc(C(F)(F)F)c2)[C@H]1c1ccc(CO)cc1 -1.43
